Source: PubChem BioAssay (several laboratories)
The list is not random: actives were taken first. Their share in the collection is about 12%.
KCC2 mod: modulators of human KCC2 chloride dependent transport. Q9H2X9. KCC2 cells, thallium flux FluoZin-2 fluorescence. B-score of Tl+ flux slope (higher = more flux/activation; lower = inhibition) at 10 µM. actives 2.2% (n = 190,000);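 active = thallium flux slope and its plate-corrected score both differing from the plate sample mean at a set confidence after two filtering rounds, in either direction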;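 also: slope of fluorescence scaled to starting intensity during 10 to 20 s after thallium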
Target sequence (Q9H2X9 whole entry, looked up): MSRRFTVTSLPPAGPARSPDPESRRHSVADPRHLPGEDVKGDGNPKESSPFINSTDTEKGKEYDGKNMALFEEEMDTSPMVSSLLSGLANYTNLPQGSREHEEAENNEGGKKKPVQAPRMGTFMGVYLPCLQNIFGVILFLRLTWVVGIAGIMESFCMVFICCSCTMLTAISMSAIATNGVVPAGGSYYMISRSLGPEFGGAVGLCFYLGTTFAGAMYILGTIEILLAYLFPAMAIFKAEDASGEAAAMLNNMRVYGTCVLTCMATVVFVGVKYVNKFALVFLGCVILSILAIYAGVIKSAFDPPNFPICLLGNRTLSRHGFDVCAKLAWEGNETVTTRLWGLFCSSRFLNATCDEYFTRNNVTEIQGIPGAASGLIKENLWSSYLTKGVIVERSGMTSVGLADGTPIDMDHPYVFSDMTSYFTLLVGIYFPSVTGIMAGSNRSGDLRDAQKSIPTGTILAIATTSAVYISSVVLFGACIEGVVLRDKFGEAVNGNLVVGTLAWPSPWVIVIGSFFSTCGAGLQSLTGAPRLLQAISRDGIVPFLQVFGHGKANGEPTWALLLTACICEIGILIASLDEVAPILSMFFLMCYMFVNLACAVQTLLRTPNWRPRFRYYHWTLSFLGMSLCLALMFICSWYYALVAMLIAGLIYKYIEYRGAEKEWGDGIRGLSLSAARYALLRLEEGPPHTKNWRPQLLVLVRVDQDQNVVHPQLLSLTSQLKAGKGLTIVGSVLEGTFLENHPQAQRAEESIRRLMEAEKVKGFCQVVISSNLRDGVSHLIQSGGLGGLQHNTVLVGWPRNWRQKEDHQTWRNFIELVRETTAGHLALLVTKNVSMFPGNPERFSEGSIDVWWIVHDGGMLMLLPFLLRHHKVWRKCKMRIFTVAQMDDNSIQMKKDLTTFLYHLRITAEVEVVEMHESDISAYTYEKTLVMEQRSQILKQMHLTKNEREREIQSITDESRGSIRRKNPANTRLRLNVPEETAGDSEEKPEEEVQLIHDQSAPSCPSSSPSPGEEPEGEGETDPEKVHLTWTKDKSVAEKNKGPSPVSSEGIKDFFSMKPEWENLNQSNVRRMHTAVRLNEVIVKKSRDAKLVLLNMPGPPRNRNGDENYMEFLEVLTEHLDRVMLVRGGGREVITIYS
WT yeast gro inh: growth inhibition of WT yeast, mitochondrial fusion screen; mitochondrial fusion phenotypic screen, WT strain; inhibition, % at 10 µM; actives 2.1% (n = 190,000); in the data active = inhibition above about 58%; tested in S. cerevisiae
Calpain2 inh: inhibitors of pig calpain II. AID 1236. actives 0.37% (n = 220,000). inhibition, % at 16 µM. purified calpain II, fluorogenic peptide substrate, 30 min;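 active = inhibition above about 50%, limit read from the data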
L major viab: reduces viability of Leishmania major promastigotes | resazurin fluorescence viability | inhibition, % at 10 µM | actives 9% (n = 200,000) | AID 1063; in the data active = inhibition above about 50%;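 also: promastigotes grown with compound for 44 hours at 28 °C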
ROMK primary: modulators of human ROMK potassium channel | P48048 | Tet-inducible ROMK, thallium flux fluorescence; actives lie on both sides | B-score at 10 µM | actives 2% (n = 130,000);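 active = signal ratio slope over the read window, or its plate-corrected B-score, at least 3 SD from the plate mean, either direction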;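 also: B-score of the F/F0 ratio slope over 7 to 12 s after thallium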
Numbers without * were called inactive; i = inactive; nt = no result given.

SMILES | KCC2 mod | WT yeast gro inh | Calpain2 inh | L major viab | ROMK primary
CCC(C)NC(=O)C1CCCN1S(=O)(=O)c1ccc(Cl)cc1 (configuration not stated) | 0.327 | 15.3 | 19.5 | 0.0 | nt
CCOC(=O)c1sc(NC(=O)/C=C/c2cnn(C)c2C)c(C(=O)OC(C)C)c1C | nt | 59.2* | i | 0.0 | -0.519
Cc1ccc(-c2nnn(CC(=O)N(CC3CCCO3)C(C(=O)NC3CCCC3)c3ccc(O)cc3)n2)o1 (configuration not stated) | -0.973 | -23.7 | -31.4 | -11.8 | 0.254
O=C(/C=C/c1cccc(C(F)(F)F)c1)Nc1cccc(C(F)(F)F)c1 | nt | 78.9 | 29.5 | 95.7* | nt
c1ccc2c(Nc3ccc4c(c3)OCCO4)c3c(nc2c1)CCCC3 | -0.756 | 13.0 | 24.2 | 98.9* | -1.47
Brc1ccc(OCCCCCN2CCOCC2)cc1 | -0.0133 | 20.6 | 13.0 | 97.6* | -0.381
O=C(/C=C/c1cccc([N+](=O)[O-])c1)c1cccs1 | 1.49 | 10.2 | -0.8 | 89.2* | -0.733
COc1ccc(OC)c(-c2c3cc(O)c(=O)cc-3oc3cc(O)c(O)cc23)c1 | i | 58.3* | 36.5 | -9.1 | nt
COC(=O)c1ccc(C)c(NC(=O)CN(c2ccc3c(c2)OCO3)S(C)(=O)=O)c1 | 0.258 | 0.7 | 15.4 | 6.6 | nt
Cc1ccc(S(=O)(=O)N2CCC(C(=O)N[C@@H](C)C(=O)NC3CCCCC3)CC2)cc1 | -0.876 | 7.9 | 41.9 | -8.0 | nt
CC[N+](CC)(CCCCS(=O)(=O)[O-])CCNP1(=O)C=C(c2ccccc2)OC(c2ccccc2)=C1 | -0.0222 | -1.6 | 31.4 | -1.0 | 1.16
COc1ccc2c(c1)/C(=N/OC(=O)c1cccs1)CCC2 | 1.65 | 70.8* | 34.6 | 3.5 | 0.544
COc1cc2nc(SCC(=O)c3ccc(Br)cc3)n3nc(C)nc3c2cc1OC | -0.891 | -19.9 | -109.0 | 0.6 | -0.0247
CCOc1ccc2c(c1)OC(c1ccc(OC)cc1)(C(F)(F)F)NC2=O (configuration not stated) | -0.528 | 39.8 | 5.6 | 99.5* | nt
Clc1ccc(-c2c[n+](Cc3cccc(Cl)c3)c3n2CCC3)cc1 | 0.00883 | -10.4 | 0.5 | 99.5* | -0.972
C(=N\N1CCN(C2c3ccccc3-c3ccccc32)CC1)/c1cccnc1 | -0.605 | 40.3 | 6.5 | 19.5 | nt
CCCN1Cc2cccc(C(=O)Nc3ccc4c(c3)OCCO4)c2C1=O | -1.61 | 19.1 | -12.1 | 68.8* | nt
C#CCOCCOCCOCCNc1nc(N2CCN(C(=O)[C@H]([C@@H](C)CC)n3cc([C@@H](N)Cc4ccc(O)cc4)nn3)CC2)nc(N2CCN(C(=O)[C@H](CCCCN)n3cc([C@@H](N)CC(C)C)nn3)CC2)n1 | 0.669 | -6.5 | -29.4 | -5.0 | nt
C=CCOc1cccc(/C=N/NC(=O)CN(c2cc(Cl)ccc2OC)S(=O)(=O)c2ccc(C)c([N+](=O)[O-])c2)c1 | -0.484 | -12.9 | -30.2 | 98.6* | -0.409
O=C(N/N=C/c1ccco1)c1ccccc1OCc1ccccc1Cl | -0.326 | -3.5 | 1.4 | 69.1* | -2.15
CCc1ccc(NC(=O)c2onc(C)c2Cl)cc1 | -0.0928 | -11.6 | 5.1 | -6.3 | nt
Cc1ccc(N=Cc2ccc(N(C)C)cc2)cc1 | 0.698 | -15.4 | 19.5 | -2.3 | nt
CCC(CC)N1CCN(CC2CC=CCC2)CC1 (configuration not stated) | -0.0906 | -7.0 | -19.3 | -3.5 | -0.13
O=C(NNc1nc(-c2ccc(Br)cc2)cs1)c1ccco1 | -1.12 | 4.0 | 28.3 | -3.5 | -0.516
CNc1nc(N)nc(-c2cc(Cl)ccc2OC)n1 | 0.682 | -6.7 | -7.8 | 7.0 | 0.192
SMILES | KCC2 mod | WT yeast gro inh | Calpain2 inh | L major viab | ROMK primary
Cc1onc(-c2ccccc2Cl)c1C(=O)Nc1cccc(-c2nc3ncccn3c2C)c1 | 0.533 | -12.4 | -496.2 | 13.8 | nt
CCCc1c(O)c2ccccc2n(-c2ccccc2)c1=O | nt | -15.8 | -175.0 | -6.7 | nt
CCCC(C(=O)NC1CCCC1)N(C(=O)Cn1nnc(-c2ccc(C)o2)n1)c1ccccc1OC (configuration not stated) | 0.411 | -5.3 | 29.5 | 77.2* | -0.604
CCCCn1c(N)c(-c2nc3ccccc3o2)c2c([N+](=O)[O-])nn(CC)c(=O)c21 | 0.193 | -12.5 | -2.0 | 0.6 | 0.805
Cc1cccc(C(=O)NC(=S)Nc2ccc(S(=O)(=O)N3CCCCC3)cc2)c1 | -0.119 | 31.2 | 21.9 | 99.7* | -0.49
c1ccc(CN2CCC(=NNc3nc4ccccc4[nH]3)CC2)cc1 | -0.745 | 12.2 | -9.1 | 9.7 | 0.000223
CN(C)c1ccc(N=Cc2ccco2)cc1 | nt | 5.9 | -15.5 | 70.8* | nt
O=C(COc1ccccc1F)NCc1ccc(-n2cccc2)cc1 | -0.432 | 11.2 | 1.9 | 8.8 | nt
CN(C)C(CNC(=O)/C=C/c1cccc(Cl)c1)c1ccccc1 (configuration not stated) | -0.0283 | -0.4 | -17.3 | 75.4* | 1.32
N#Cc1ccc(OCC(=O)Nc2ccccc2NS(=O)(=O)c2cccs2)cc1 | -0.0753 | -15.6 | -12.8 | 63.1* | 2.11
CCNC(=O)c1ccc(C23CC4CC(CC(C4)C2)C3)o1 | -0.404 | 5.1 | -0.4 | 89.0* | 0.263
CCOc1nc(-c2ccccc2Cl)nc2ccccc12 | -0.628 | nt | -53.0 | nt | nt
Cc1c(C(=O)Oc2cccc3cccnc23)oc2ccccc12 | -3.39 | -5.3 | -10.4 | 98.3* | -0.0717
COc1cccc2sc(NC(=O)c3ccc(S(=O)(=O)N4CCOCC4)cc3)nc12 | 0.301 | 5.2 | -7.0 | 51.5* | nt
COc1cccc(CN(Cc2ccco2)C(c2ccc(F)cc2)c2nnnn2C(C)(C)C)c1 (configuration not stated) | -0.0744 | 39.5 | 9.1 | 58.0* | nt
O=C(COc1ccc2ccccc2c1CN1CCOCC1)N1CCc2ccccc21 | -7.85* | 7.4 | 11.7 | 59.7* | nt
O=C(NCc1cccnc1)c1ccc(CS(=O)(=O)c2ccc(Cl)cc2)o1 | -5.3* | 8.3 | -2.3 | -2.6 | nt
Cc1cc(C)nc(N2CCC(C(=O)NCCc3ccc(F)cc3)CC2)n1 | 0.833 | 69.4* | -30.6 | -0.7 | 0.933
CCCSC1=C(C#N)C2(CCCCC2)C(C#N)=C(N)N1 | -1.72 | 6.8 | 25.1 | 43.4 | -0.0124
O=C(NC1CCCCC1)N1CCSC1=Nc1ccccc1 | -0.554 | 59.9* | -9.4 | 18.9 | 0.251
CCOCC(=O)Nc1ccccc1C(=O)N1CCOCC1 | 0.215 | 9.0 | 5.0 | -9.0 | -1.45
O=C(NCc1ccc2c(c1)OCO2)C(=O)NC1CCCCC1 | nt | 16.2 | 24.7 | -7.3 | 1.23
O=C(O)c1cc(NN=Nc2cccc([N+](=O)[O-])c2)cc([N+](=O)[O-])c1 | -1.59 | nt | 26.7 | nt | 0.424
CCCCOc1ccc(-c2cc(C(F)(F)F)c(C#N)c(SCC(=O)O)n2)cc1 | -3.24 | -17.3 | -209.5 | -6.1 | -2.1
COc1ccc(-c2cc3ccccc3[nH]2)cc1 | 1.31 | nt | -11.5 | nt | nt
N#CSCC(=O)c1cccc2ccccc12 | 12.2* | 26.1 | -6.6 | 26.4 | nt
O=C1CCN(C(=O)CSc2ccc(Cl)cc2)N1 | 0.33 | 2.8 | 22.9 | -7.0 | 0.294
O=C(CSc1ccc(Cl)cc1)NNC(=O)c1cccnc1 | -0.0651 | -19.3 | -8.7 | -4.0 | 0.356
COc1ccccc1NC(=O)CN(c1ccc(C23CC4CC(CC(C4)C2)C3)cc1)S(C)(=O)=O | nt | 52.5 | -25.3 | 79.3* | 1.32
C=CCN1C(=O)C(C)NC1=S (configuration not stated) | 0.5 | nt | -8.3 | nt | 0.0496
